Assay results: PubChem BioAssay AID651597 (National Center for Advancing Translational Sciences (NCATS), 2012)
Hit rate of the full screen: of about 1,100 compounds, about 390 (35%) were called active. Another 30% or so got no clear call; they are omitted. Some of the results follow. Unmarked numbers belong to inactive results. Calls come from the whole dose curve; as a rule, active = well fitted inhibition curve with a large enough effect; inconclusive = small, poorly fitted or top-dose-only effect; inactive = flat fitted curve, though single readings scatter.

target: Luciferin 4-monooxygenase (Photinus pyralis) (UniProt P08659); test: qHTS of Nrf2 Activators: Hit Validation in Secondary FLuc Assay; conditions: firefly luciferase inhibition counter-screen, luminescence; series mostly up to 57.5 µM; activity, negative = inhibition: at the top concentration; note: nearly all actives have a fitted effect of over 65% in size
How it was run: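 Counter-screen on purified firefly luciferase with ATP and D-luciferin at Km concentrations; compounds flagged if they inhibit the enzyme, indicating possible reporter stabilization rather than ARE activation.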
% is set by controls: 0 for no effect and ±100 for the full control effect; potency is the fitted concentration of half-maximal effect.

Compound | activity, negative = inhibition | Potency
O=C(CN1CCS(=O)(=O)CC1)N/N=C/c1cccc(C(F)(F)F)c1 | 5.95% | –
O=C(Nc1ccc(Br)c(C(F)(F)F)c1)c1ccccc1 | – | 9.53 µM (active)
Cc1nc(/N=C(\N)NC(=O)c2ccccc2)nc2ccccc12 | – | 3.79 µM (active)
Cc1ccc([N+](=O)[O-])cc1NC(=S)NC(=O)c1ccco1 | 1.78% | –
O=C(CN1CCN(Cc2ccccc2Cl)CC1)N/N=C/C=C/c1ccco1 | 0.724% | –
O=C(NCc1ccccc1)c1c(Cl)nc(Cl)c(Cl)c1Cl | 2.71% | –
N#Cc1c(-c2ccco2)cc(-c2ccc(F)cc2)nc1N | – | 5.36 µM (active)
NS(=O)(=O)c1ccc(O)c(NC(=O)c2ccc([N+](=O)[O-])o2)c1 | – | 16.9 µM (active)
O=C(Nc1ccccc1C(=O)N/N=C/c1ccco1)c1ccccc1 | – | 7.57 µM (active)
COc1ccc(-c2cc3ccccc3c(=O)o2)cc1 | – | 0.478 µM (active)
COc1ccc(NC(=O)c2ccc([N+](=O)[O-])s2)c([N+](=O)[O-])c1 | 2.08% | –
N#C/C(=C\C=C\c1ccccc1)C(=O)NCc1cccnc1 | -7.08% | –
Clc1ccc2nc(-c3ccco3)c(Cc3ccccc3)n2c1 | – | 10.7 µM (active)
OCC1OC(n2cnc3c(NCc4ccccc4O)ncnc32)C(O)C1O (stereo not drawn) | -0.396% | –
CCN1CCN(c2sc(S(C)(=O)=O)nc2S(=O)(=O)c2ccc(Cl)cc2)CC1 | 3.21% | –
Nc1c(C(=O)Nc2ccccc2Br)sc2nc(-c3cccs3)ccc12 | – | 8.49 µM (active)
Oc1ccc2ccccc2c1N=Nc1ccccn1 | – | 10.7 µM (active)

Compound | activity, negative = inhibition | Potency
CC(=O)c1nn(-c2ccccc2)cc1C(=O)c1cccc(Br)c1 | -11% | –
CCc1cc2c(NCc3ccco3)ncnc2s1 | -4.96% | –
[O-][n+]1onc2c3cc(-c4ccccc4)nnc3ccc21 | -23.4% | –
CC(=O)OC1(C(C)=O)CCC2C3CC(C(F)(F)F)C4=CC(=O)CCC4(C)C3CCC21C (stereo not drawn) | -0.683% | –
COc1cc(OC)c(OC)cc1/C=C1/Cc2ccccc2C1=O | 3.06% | –
N#Cc1cccn1-c1nccc(-c2cccs2)n1 | – | 12 µM (active)
Cc1ccc(S(=O)(=O)/N=C(/NNC(=O)c2cccc(Cl)c2)c2ccccc2)cc1 | – | 5.36 µM (active)
CSc1ccccc1NC(=O)c1cc(-c2cccs2)on1 | – | 3.38 µM (active)
FC(F)(F)c1cc(-c2cccs2)nc(NCc2ccco2)n1 | -2% | –
Cc1ccccc1C(=O)Nc1nc2c(C)csc2c(=O)s1 | -24% | –
C/C(=N\NC(=O)c1cccc(Br)c1)c1ccccn1 | – | 8.49 µM (active)
Oc1ccc(Br)cc1-c1cc(-c2ccco2)[nH]n1 | – | 16.9 µM (active)
COc1ccc([C@H]2Cc3cccc(O)c3C(=O)O2)cc1O | 0.428% | –
N#CC1CC(c2ccccc2)=NN1c1ccccc1[N+](=O)[O-] (stereo not drawn) | – | 3.79 µM (active)
CCOc1ncccc1C(=O)NNC(=O)c1ccc(NS(=O)(=O)c2cccs2)cc1 | -0.928% | –
FC(F)(F)c1cc(-c2cccs2)nc(-n2cc(Br)cn2)n1 | -19.9% | –
